Assay outcomes from PubChem.
A selection: hits, their analogues and other compounds. The true share with any hit is near 2.3%.
CHO-K1 Ca ag: M1 agonist counterscreen hit in parental CHO-K1 cells; Fluo-8 calcium fluorescence; scaled to maximal ATP response, vehicle zero; activation, % at 3 µM; actives 0.48% (n = 360,000); AID 602248; in the data active = activation above about 15%;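 also: untransfected CHO-K1 host cells lacking M1 receptor as counterscreen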
M1 PAM parental: nonselective activator or artifact in parental CHO-K1 calcium assay; ATP EC20, Fluo-8 calcium fluorescence; 0% at ATP EC20, 100% at ATP max; activation, % at 3 µM; actives 0.02% (n = 360,000);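 active = activation above the run cutoff, the mean activation of all test compounds plus 3 SD, cut at about 40% in these data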;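 also: peak over basal fluorescence ratio in a 140 s read after ATP addition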
M1 ag: activates human CHRM1 receptor; P11229; CHO-K1 hM1, Fluo-8 calcium fluorescence, agonist mode; 0% DMSO, 100% acetylcholine EC100; activation, % at 3 µM; actives 0.33% (n = 360,000);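 active = activation above the run's mean compound activation plus 3 SD, cut at about 16% in these data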;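 also: peak over basal fluorescence ratio within a 140 s kinetic read after compound addition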
Target sequence (P11229 whole entry, looked up): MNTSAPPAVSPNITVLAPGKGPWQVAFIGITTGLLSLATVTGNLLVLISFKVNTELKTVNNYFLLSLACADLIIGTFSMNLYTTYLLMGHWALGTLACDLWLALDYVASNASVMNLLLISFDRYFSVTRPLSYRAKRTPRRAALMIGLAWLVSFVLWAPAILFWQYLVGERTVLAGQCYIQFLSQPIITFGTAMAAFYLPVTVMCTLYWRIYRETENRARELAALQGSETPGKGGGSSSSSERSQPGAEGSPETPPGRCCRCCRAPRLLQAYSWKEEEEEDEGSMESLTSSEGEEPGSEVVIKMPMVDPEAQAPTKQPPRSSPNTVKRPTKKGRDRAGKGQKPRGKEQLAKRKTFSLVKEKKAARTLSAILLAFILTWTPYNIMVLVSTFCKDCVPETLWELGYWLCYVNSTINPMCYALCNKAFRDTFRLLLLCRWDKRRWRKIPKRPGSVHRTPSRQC
CHO-K1 Ca antag: M1 antagonist counterscreen hit in parental CHO-K1 cells; ATP-induced calcium, Fluo-8 fluorescence; inhibition, % at 3 µM; actives 0.6% (n = 360,000);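 active = inhibition above a per-plate cutoff, the plate's mean sample inhibition plus 3 SD, cut at about 24% in these data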
M1 PAM: positive allosteric modulators of human M1 muscarinic receptor | actives 0.088% (n = 360,000) | activation, % at 3 µM | AID 588819 | CHO-K1 hM1, Fluo-8 calcium fluorescence, ACh EC20; 0% = ACh EC20, 100% = maximal ACh | P11229; in the data active = activation above about 19%, passing the limit was not always enough
M1 antag: antagonists of human M1 muscarinic receptor | P11229 | CHO-K1 hM1, Fluo-8 calcium fluorescence, ACh EC80 antagonist | inhibition, % at 3 µM | actives 1.3% (n = 360,000) | AID 588852;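 active = percent inhibition above its own plate's cutoff, namely the mean of that plate's compound wells plus 3 SD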;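 also: peak over basal fluorescence ratio during 140 s after agonist addition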
A number is an active result.

For Cc1nnc(SCC(=O)Nc2ccc([N+](=O)[O-])cc2)n1CC1CCCO1 (centres undefined) the results were CHO-K1 Ca ag inactive, M1 PAM parental inactive, M1 ag inactive, CHO-K1 Ca antag inactive, M1 PAM inactive and M1 antag inactive.
Cc1ccc(NC(=O)COC(=O)CN2C(=O)NC(C)(C)C2=O)cc1S(=O)(=O)N1CCOCC1 was read as CHO-K1 Ca ag 19, M1 PAM parental inactive, M1 ag inactive, CHO-K1 Ca antag inactive, M1 PAM inactive and M1 antag inactive.
For OCCN1CCN(CC(O)COc2ccc(C34CC5CC(CC(C5)C3)C4)cc2)CC1 (centres undefined) the results were CHO-K1 Ca ag inactive, M1 PAM parental inactive, M1 ag inactive, CHO-K1 Ca antag inactive, M1 PAM inactive and M1 antag inactive.
`CCCCCCCCCCCCCCCC[n+]1cccc(C(=O)N(CC)CC)c1` gave CHO-K1 Ca ag inactive, M1 PAM parental inactive, M1 ag inactive, CHO-K1 Ca antag inactive, M1 PAM inactive and M1 antag 57.
CSc1ccc(S(=O)(=O)Nc2ccc3c(c2)NC(=O)CC3)cc1 was read as CHO-K1 Ca ag 16.2, M1 PAM parental inactive, M1 ag inactive, CHO-K1 Ca antag inactive, M1 PAM inactive and M1 antag inactive.
For CC(=O)c1c(C)[nH]c(C(=O)OCC(=O)c2ccc(C)s2)c1C the results were CHO-K1 Ca ag inactive, M1 PAM parental inactive, M1 ag inactive, CHO-K1 Ca antag inactive, M1 PAM inactive and M1 antag inactive.
COc1ccc(N(C)S(=O)(=O)c2cccc(C(=O)OCC(=O)NCc3ccccc3OC)c2)cc1 was read as CHO-K1 Ca ag inactive, M1 PAM parental inactive, M1 ag inactive, CHO-K1 Ca antag inactive, M1 PAM inactive and M1 antag 25.2.
`O=C(O)C1Cn2c(nc3c(c2=O)C2(CCCC2)Cc2ccccc2-3)S1` (centres undefined) gave CHO-K1 Ca ag inactive, M1 PAM parental inactive, M1 ag inactive, CHO-K1 Ca antag inactive, M1 PAM inactive and M1 antag inactive.
For COc1ccc(-c2cnc(C(O)c3ccc(C(C)(C)C)cc3)[nH]2)cc1 (centres undefined) the results were CHO-K1 Ca ag inactive, M1 PAM parental inactive, M1 ag inactive, CHO-K1 Ca antag inactive, M1 PAM inactive and M1 antag inactive.
Screening O=C(O)CCC(=O)Nc1ccc(S(=O)(=O)N2CCCC2)cc1 returned CHO-K1 Ca ag inactive, M1 PAM parental inactive, M1 ag inactive, CHO-K1 Ca antag 24.6, M1 PAM inactive and M1 antag inactive.
Screening Cc1ccc(C2=NS(=O)(=O)N(C)C(C(=O)Nc3ccc(F)cc3F)=C2)cc1 returned CHO-K1 Ca ag inactive, M1 PAM parental inactive, M1 ag inactive, CHO-K1 Ca antag inactive, M1 PAM inactive and M1 antag 34.2.
COCC(=O)NC1CC2CCCC(C1)N2Cc1ccccc1 (centres undefined) was read as CHO-K1 Ca ag inactive, M1 PAM parental inactive, M1 ag inactive, CHO-K1 Ca antag inactive, M1 PAM inactive and M1 antag inactive.
Screening CCOC(=O)C1(Cc2ccccc2)CCCN(Cc2ccncc2)C1 (centres undefined) returned CHO-K1 Ca ag inactive, M1 PAM parental inactive, M1 ag inactive, CHO-K1 Ca antag inactive, M1 PAM inactive and M1 antag inactive.
`COC(=O)/C(=C\C=C\c1ccccc1)NC(=O)c1ccccc1` gave CHO-K1 Ca ag inactive, M1 PAM parental inactive, M1 ag inactive, CHO-K1 Ca antag 28.7, M1 PAM inactive and M1 antag inactive.
Screening CC(CN1CCCC1)OC(=O)C(c1ccccc1)c1ccccc1 (centres undefined) returned CHO-K1 Ca ag inactive, M1 PAM parental inactive, M1 ag inactive, CHO-K1 Ca antag inactive, M1 PAM inactive and M1 antag inactive.
CCOC(=O)N1CCN(C(=O)c2[nH]c(C(F)(F)F)nc2-c2ccccc2)CC1 was read as CHO-K1 Ca ag inactive, M1 PAM parental inactive, M1 ag inactive, CHO-K1 Ca antag inactive, M1 PAM inactive and M1 antag inactive.
For CC(C(=O)Nc1cccc([N+](=O)[O-])c1)[n+]1ccccc1 (centres undefined) the results were CHO-K1 Ca ag inactive, M1 PAM parental inactive, M1 ag inactive, CHO-K1 Ca antag inactive, M1 PAM inactive and M1 antag inactive.
CCOC(=O)CSc1ccc2nnc(-c3ccccc3)n2n1 was read as CHO-K1 Ca ag inactive, M1 PAM parental inactive, M1 ag inactive, CHO-K1 Ca antag 26, M1 PAM inactive and M1 antag inactive.
`CCn1c(CNc2ccc(F)cc2)nnc1SCCN1CCCCC1` gave CHO-K1 Ca ag inactive, M1 PAM parental inactive, M1 ag inactive, CHO-K1 Ca antag inactive, M1 PAM inactive and M1 antag inactive.
Screening CC(C)NC(=O)CN1CCN(Cc2nc(-c3cccs3)no2)CC1 returned CHO-K1 Ca ag inactive, M1 PAM parental inactive, M1 ag inactive, CHO-K1 Ca antag inactive, M1 PAM inactive and M1 antag inactive.
Screening CNC(=S)NNC(=O)c1cn(C)nc1C returned CHO-K1 Ca ag inactive, M1 PAM parental inactive, M1 ag inactive, CHO-K1 Ca antag 24, M1 PAM inactive and M1 antag inactive.
`CSc1nnc2c3ccccc3n(CCc3ccccc3)c2n1` gave CHO-K1 Ca ag inactive, M1 PAM parental inactive, M1 ag inactive, CHO-K1 Ca antag inactive, M1 PAM inactive and M1 antag inactive.
For COc1cc(C)ccc1OCc1cc(C(=O)NC2CCOCC2)no1 the results were CHO-K1 Ca ag inactive, M1 PAM parental inactive, M1 ag inactive, CHO-K1 Ca antag inactive, M1 PAM inactive and M1 antag inactive.
`O=C([C@@H]1CCCN1C1=NS(=O)(=O)c2ccccc21)N1CCN(c2ccccc2)CC1` gave CHO-K1 Ca ag inactive, M1 PAM parental inactive, M1 ag inactive, CHO-K1 Ca antag inactive, M1 PAM inactive and M1 antag inactive.
`O=[N+]([O-])c1ccccc1NCCOc1ccccc1` gave CHO-K1 Ca ag inactive, M1 PAM parental inactive, M1 ag inactive, CHO-K1 Ca antag inactive, M1 PAM inactive and M1 antag inactive.
`O=C(O)c1nn(CC(=O)N2CCCCCC2)c(=O)c2ccccc12` gave CHO-K1 Ca ag 16.3, M1 PAM parental inactive, M1 ag inactive, CHO-K1 Ca antag inactive, M1 PAM inactive and M1 antag inactive.
Screening COc1ccc(-c2cc3c(=O)n(CC(=O)NCc4ccccc4F)ncn3n2)cc1 returned CHO-K1 Ca ag inactive, M1 PAM parental inactive, M1 ag inactive, CHO-K1 Ca antag 26, M1 PAM inactive and M1 antag inactive.
